# Measured values published in PMC7862700, “An all-to-all approach to the identification of sequence-specific readers for epigenetic DNA modifications on cytosine”.
# Legend:
# Assay in all cases: DAPPL (digital affinity profiling via proximity ligation, sequencing); 10 mM Tris-HCl pH 7.5, 50 mM NaCl, 1 mM DTT, 4% glycerol, room temperature, 30 min; GST-TFs on glutathione beads, 16-mer random dsDNA library, 0.1% formaldehyde crosslink after washing; high values mean tight binding
# FLI1 = biological target: T1, FLI1 (Homo sapiens, UniProt Q01543 1-452); conditions: protein: recombinant; tags: N-terminal GST; dsDNA, one strand shown
# T1 sequence: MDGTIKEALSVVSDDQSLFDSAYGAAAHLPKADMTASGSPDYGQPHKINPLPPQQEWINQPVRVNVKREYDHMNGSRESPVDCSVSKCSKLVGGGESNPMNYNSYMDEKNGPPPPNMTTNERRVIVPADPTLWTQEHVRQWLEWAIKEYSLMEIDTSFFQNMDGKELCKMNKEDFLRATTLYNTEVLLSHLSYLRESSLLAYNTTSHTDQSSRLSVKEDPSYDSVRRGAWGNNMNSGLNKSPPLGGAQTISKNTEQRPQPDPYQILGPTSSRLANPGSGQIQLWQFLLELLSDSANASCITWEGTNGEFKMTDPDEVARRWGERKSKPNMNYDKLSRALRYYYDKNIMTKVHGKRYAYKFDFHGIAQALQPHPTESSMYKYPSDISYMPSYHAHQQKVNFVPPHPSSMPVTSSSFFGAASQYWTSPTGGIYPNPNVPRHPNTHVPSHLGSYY
# In short: (§1)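 A tag-only sample was pooled with DNA-barcoded human transcription factors that had been expressed in yeast as GST fusions and captured on glutathione beads. The pools were incubated for 30 min at room temperature with 200 nmole of a random double-stranded 16-mer DNA library in Tris/NaCl/DTT/glycerol buffer, then washed, crosslinked with 0.1% formaldehyde, proximity-ligated (BsaI/T4 ligase, 1 h, 37 °C), PCR-amplified and sequenced on an Illumina NextSeq500. Binding signal is each hexamer's read frequency for a factor divided by its frequency for the tag-only sample.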
# ELK1 = biological target: T2, ELK1 (Homo sapiens, UniProt P19419 1-428); conditions: protein: recombinant; tags: N-terminal GST; dsDNA, one strand shown
# T2 sequence: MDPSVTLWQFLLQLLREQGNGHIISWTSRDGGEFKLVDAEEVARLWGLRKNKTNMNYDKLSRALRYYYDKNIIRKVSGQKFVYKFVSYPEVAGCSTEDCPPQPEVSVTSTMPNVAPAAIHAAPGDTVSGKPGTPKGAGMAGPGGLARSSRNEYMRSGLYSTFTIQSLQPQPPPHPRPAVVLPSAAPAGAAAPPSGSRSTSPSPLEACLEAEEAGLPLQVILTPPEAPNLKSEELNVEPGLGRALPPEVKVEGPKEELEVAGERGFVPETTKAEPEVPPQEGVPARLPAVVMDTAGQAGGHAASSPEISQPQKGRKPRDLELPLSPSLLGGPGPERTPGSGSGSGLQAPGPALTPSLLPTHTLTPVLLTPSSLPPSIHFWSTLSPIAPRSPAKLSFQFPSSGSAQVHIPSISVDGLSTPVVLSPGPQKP
# In short: as §1
# GABPA = biological target: T3, GABPA (Homo sapiens, UniProt Q06546 1-454); conditions: protein: recombinant; tags: N-terminal GST; dsDNA, one strand shown
# T3 sequence: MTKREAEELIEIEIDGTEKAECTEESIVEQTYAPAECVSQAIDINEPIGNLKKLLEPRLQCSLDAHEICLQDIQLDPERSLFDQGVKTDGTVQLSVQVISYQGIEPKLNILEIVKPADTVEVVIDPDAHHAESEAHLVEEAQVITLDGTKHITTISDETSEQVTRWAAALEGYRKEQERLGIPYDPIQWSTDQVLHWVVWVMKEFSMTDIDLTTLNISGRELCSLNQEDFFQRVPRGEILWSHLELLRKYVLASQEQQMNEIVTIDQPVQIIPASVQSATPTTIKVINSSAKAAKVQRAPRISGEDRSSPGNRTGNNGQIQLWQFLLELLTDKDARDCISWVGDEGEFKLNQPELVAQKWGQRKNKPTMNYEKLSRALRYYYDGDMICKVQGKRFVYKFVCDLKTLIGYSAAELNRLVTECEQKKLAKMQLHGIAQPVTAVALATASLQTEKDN
# In short: as §1
# ERG = biological target: T4, ERG (Homo sapiens, UniProt P11308 1-479); conditions: protein: recombinant; tags: N-terminal GST; dsDNA, one strand shown
# T4 sequence: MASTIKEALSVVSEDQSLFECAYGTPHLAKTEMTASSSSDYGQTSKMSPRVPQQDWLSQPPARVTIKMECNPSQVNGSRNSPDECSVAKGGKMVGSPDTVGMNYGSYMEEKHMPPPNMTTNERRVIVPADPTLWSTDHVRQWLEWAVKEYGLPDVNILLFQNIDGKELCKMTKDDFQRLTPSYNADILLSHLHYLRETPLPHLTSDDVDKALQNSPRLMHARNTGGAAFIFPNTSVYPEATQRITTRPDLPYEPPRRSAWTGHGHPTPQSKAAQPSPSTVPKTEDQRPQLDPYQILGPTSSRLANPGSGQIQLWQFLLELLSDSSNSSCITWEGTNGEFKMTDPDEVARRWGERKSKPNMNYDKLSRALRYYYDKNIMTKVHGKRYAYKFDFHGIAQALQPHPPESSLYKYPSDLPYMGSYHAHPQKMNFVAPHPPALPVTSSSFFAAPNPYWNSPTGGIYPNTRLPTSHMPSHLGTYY
# In short: as §1
# ELF1 = ELF1 (Homo sapiens, UniProt P32519 1-619); conditions: protein: recombinant; tags: N-terminal GST; dsDNA, one strand shown
# In short: as §1
# EHF = biological target: T5, EHF (Homo sapiens, UniProt Q9NZC4 1-300); conditions: protein: recombinant; tags: N-terminal GST; dsDNA, one strand shown
# T5 sequence: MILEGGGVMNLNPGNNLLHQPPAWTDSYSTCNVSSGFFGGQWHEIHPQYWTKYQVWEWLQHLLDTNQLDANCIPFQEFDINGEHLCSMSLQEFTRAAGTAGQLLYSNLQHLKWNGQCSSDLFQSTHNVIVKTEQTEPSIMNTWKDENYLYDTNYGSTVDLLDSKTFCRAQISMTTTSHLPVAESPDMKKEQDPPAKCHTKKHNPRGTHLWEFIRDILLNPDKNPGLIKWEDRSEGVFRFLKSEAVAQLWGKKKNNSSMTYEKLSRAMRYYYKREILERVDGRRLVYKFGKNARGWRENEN
# In short: as §1
# SPI1 = SPI1 (Homo sapiens, UniProt P17947 1-270); conditions: protein: recombinant; tags: N-terminal GST; dsDNA, one strand shown
# In short: as §1
# SPIB = SPIB (Homo sapiens, UniProt Q01892 1-262); conditions: protein: recombinant; tags: N-terminal GST; dsDNA, one strand shown
# In short: as §1
# ELK3 = biological target: T6, ELK3 (Homo sapiens, UniProt P41970 1-407); conditions: protein: recombinant; tags: N-terminal GST; dsDNA, one strand shown
# T6 sequence: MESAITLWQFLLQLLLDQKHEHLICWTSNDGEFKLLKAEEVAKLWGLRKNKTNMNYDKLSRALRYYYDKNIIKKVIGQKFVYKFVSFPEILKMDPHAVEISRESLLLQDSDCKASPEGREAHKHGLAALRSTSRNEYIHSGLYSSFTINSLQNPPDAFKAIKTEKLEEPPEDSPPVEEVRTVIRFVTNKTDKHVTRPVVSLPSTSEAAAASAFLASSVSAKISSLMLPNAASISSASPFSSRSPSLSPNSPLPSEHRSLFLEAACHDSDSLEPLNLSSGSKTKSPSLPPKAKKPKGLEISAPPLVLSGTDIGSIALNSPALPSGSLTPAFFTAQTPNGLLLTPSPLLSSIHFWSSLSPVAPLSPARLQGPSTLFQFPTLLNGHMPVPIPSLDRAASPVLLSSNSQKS
# In short: as §1
# FEV = biological target: T7, FEV (Homo sapiens, UniProt Q99581 1-238); conditions: protein: recombinant; tags: N-terminal GST; dsDNA, one strand shown
# T7 sequence: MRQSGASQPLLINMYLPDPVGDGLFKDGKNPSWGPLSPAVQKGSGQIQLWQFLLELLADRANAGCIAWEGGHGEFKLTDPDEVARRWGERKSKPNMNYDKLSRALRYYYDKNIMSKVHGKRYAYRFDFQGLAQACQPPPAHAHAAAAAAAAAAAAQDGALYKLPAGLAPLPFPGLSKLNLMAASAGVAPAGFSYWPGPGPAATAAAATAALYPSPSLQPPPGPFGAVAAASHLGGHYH
# In short: as §1
# ETV5 = ETV5 (Homo sapiens, UniProt P41161 1-510); conditions: protein: recombinant; tags: N-terminal GST; dsDNA, one strand shown
# In short: as §1
# HSF1 = HSF1 (Homo sapiens, UniProt Q00613 1-529); conditions: protein: recombinant; tags: N-terminal GST; chain copies: 3; dsDNA, one strand shown
# In short: as §1
# SPIC = biological target: T8, SPIC (Homo sapiens, UniProt Q8N5J4 1-248); conditions: protein: recombinant; tags: N-terminal GST; dsDNA, one strand shown
# T8 sequence: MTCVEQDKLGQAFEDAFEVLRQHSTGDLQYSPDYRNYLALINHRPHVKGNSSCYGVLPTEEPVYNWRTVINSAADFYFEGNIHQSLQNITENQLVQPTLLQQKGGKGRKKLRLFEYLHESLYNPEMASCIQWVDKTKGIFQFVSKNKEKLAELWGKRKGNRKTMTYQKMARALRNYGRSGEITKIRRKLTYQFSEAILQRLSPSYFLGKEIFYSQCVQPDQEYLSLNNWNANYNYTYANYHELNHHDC
# In short: as §1
# ELF4 = ELF4 (Homo sapiens, UniProt Q99607 1-663); conditions: protein: recombinant; tags: N-terminal GST; dsDNA, one strand shown
# In short: as §1
# ELK4 = biological target: T9, ELK4 (Homo sapiens, UniProt P28324-2 1-405); conditions: protein: recombinant; tags: N-terminal GST; dsDNA, one strand shown
# T9 sequence: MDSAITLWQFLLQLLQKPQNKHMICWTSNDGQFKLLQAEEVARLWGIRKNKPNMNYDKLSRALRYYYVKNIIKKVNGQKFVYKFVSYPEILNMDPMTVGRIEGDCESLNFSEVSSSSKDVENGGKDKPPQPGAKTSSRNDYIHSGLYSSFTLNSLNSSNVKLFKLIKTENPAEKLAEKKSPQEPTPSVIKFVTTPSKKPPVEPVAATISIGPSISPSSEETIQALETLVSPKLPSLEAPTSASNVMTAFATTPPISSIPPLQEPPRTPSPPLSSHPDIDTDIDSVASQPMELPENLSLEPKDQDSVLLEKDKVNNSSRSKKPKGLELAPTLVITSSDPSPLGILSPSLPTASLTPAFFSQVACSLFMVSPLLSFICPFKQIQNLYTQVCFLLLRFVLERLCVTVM
# In short: as §1
# ETV2 = biological target: T10, ETV2 (Homo sapiens, UniProt O00321 1-342); conditions: protein: recombinant; tags: N-terminal GST; dsDNA, one strand shown
# T10 sequence: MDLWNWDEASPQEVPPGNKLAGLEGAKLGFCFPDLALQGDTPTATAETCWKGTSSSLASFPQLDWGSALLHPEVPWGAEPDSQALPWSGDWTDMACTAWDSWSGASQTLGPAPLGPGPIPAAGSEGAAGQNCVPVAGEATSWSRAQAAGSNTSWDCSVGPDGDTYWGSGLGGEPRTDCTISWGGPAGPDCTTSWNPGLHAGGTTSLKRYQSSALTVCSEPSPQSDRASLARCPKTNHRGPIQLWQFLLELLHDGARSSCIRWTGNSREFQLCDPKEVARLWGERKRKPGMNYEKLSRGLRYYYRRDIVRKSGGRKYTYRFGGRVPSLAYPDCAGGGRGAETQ
# In short: as §1
# ELF3 = biological target: T11, ELF3 (Homo sapiens, UniProt P78545 1-371); conditions: protein: recombinant; tags: N-terminal GST; dsDNA, one strand shown
# T11 sequence: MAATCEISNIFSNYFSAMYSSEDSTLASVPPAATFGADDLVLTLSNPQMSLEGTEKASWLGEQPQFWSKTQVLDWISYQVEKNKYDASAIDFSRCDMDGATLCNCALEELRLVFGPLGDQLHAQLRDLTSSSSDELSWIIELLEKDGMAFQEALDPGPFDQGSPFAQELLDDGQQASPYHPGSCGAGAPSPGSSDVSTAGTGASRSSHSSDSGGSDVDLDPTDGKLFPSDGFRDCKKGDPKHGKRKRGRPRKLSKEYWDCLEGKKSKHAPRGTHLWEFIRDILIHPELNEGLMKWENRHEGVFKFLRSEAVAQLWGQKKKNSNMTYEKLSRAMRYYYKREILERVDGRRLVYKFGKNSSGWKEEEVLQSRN
# In short: as §1
# CRX = CRX (Homo sapiens, UniProt O43186 1-299); conditions: protein: recombinant; tags: N-terminal GST; dsDNA, one strand shown
# In short: as §1
# ETV1 = ETV1 (Homo sapiens, UniProt P50549 1-477); conditions: protein: recombinant; tags: N-terminal GST; dsDNA, one strand shown
# In short: as §1
# Chain of CRX (O43186 whole entry): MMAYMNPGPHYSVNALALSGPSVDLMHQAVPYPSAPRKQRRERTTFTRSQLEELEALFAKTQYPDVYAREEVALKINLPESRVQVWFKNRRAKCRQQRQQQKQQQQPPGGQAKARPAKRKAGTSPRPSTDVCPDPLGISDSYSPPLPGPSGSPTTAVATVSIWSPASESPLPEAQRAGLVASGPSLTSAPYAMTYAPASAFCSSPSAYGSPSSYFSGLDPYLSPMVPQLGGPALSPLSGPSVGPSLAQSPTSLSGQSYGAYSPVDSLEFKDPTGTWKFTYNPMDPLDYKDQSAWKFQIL
# Chain of ELF4 (Q99607 whole entry): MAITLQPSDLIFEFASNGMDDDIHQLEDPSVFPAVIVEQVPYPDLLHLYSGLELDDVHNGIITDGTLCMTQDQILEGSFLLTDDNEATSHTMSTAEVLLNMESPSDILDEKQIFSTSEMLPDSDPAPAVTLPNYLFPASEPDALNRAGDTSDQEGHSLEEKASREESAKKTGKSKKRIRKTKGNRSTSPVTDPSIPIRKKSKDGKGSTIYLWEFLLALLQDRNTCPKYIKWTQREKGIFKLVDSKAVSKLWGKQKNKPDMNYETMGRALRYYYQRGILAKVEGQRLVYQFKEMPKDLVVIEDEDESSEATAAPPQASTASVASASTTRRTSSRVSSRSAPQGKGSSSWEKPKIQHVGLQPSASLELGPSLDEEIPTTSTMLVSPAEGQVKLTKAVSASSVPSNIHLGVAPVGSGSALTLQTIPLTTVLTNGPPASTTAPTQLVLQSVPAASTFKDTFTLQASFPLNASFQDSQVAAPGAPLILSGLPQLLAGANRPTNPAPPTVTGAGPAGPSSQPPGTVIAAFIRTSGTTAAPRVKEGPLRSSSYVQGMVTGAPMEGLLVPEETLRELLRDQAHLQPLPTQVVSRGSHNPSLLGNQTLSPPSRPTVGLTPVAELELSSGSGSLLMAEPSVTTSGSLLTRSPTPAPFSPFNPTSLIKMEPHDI
# Chain of SPIB (Q01892 whole entry): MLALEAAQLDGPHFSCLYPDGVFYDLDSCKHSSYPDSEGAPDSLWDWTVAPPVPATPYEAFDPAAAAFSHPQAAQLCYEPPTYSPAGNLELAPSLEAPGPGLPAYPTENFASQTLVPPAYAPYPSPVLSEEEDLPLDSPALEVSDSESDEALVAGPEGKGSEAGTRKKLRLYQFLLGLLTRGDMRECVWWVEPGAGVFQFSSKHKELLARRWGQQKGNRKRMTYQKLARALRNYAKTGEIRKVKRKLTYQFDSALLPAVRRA
# Chain of ETV5 (P41161 whole entry): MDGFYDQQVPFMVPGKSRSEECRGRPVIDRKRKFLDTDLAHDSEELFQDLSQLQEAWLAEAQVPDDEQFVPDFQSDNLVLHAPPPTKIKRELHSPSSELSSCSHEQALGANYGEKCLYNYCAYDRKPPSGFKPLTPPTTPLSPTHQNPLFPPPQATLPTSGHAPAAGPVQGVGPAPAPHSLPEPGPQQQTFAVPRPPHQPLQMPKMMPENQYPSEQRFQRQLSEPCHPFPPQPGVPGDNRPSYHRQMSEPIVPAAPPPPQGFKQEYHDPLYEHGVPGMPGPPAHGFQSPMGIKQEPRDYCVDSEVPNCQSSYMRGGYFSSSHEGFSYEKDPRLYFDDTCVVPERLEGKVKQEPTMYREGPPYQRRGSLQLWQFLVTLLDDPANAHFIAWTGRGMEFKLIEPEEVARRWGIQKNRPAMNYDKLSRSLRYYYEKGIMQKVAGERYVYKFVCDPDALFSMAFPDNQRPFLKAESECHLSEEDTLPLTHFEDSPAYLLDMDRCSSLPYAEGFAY
# Chain of ETV1 (P50549 whole entry): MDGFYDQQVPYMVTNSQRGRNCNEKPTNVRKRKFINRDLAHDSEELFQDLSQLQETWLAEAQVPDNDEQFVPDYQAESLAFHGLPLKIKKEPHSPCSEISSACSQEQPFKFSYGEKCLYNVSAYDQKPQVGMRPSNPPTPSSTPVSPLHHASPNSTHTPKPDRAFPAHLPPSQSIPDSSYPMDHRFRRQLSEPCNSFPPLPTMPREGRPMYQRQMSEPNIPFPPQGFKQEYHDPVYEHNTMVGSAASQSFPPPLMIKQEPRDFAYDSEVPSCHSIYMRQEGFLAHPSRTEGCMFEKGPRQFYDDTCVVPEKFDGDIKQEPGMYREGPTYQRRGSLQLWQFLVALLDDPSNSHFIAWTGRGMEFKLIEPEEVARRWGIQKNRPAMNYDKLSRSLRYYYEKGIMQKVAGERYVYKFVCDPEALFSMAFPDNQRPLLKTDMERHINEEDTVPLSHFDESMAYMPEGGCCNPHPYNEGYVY
# Chain of ELF1 (P32519 whole entry): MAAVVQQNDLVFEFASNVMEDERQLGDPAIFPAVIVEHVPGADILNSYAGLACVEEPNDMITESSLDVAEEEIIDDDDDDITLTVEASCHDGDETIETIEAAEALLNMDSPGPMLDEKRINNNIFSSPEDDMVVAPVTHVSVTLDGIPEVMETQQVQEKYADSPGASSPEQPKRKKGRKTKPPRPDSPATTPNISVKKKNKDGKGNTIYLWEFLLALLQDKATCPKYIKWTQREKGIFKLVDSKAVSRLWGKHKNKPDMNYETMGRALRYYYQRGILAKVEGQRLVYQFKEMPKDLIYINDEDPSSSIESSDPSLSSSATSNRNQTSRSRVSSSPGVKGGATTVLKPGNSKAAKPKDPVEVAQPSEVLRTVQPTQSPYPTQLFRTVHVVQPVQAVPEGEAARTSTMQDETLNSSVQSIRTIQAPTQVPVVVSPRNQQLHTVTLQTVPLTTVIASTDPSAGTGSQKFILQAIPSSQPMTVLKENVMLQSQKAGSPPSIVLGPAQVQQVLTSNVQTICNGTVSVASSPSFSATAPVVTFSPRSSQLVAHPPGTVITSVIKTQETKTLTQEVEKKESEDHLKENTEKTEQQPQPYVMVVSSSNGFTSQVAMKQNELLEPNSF
# Chain of HSF1 (Q00613 whole entry): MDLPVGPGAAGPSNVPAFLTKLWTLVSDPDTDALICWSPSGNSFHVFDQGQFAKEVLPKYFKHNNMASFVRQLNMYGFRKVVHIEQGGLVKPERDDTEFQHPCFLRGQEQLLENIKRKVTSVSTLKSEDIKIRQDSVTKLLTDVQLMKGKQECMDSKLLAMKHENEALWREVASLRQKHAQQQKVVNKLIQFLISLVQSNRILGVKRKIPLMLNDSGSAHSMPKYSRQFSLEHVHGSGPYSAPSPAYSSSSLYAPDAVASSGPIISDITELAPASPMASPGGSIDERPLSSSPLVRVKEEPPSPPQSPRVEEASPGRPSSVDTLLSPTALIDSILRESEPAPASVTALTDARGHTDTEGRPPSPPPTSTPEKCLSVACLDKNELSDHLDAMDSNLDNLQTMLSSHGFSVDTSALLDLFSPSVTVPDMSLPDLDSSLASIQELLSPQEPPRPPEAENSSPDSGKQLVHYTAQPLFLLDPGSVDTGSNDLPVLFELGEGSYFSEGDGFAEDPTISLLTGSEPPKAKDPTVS
sequence,measurement,setting,value
CTGTTA,binding signal,FLI1,"1.22 fold enrichment (6-mer frequency, TF over GST control)"
same,binding signal,ELK1,"1.24 fold enrichment (6-mer frequency, TF over GST control)"
same,binding signal,GABPA,"1.32 fold enrichment (6-mer frequency, TF over GST control)"
same,binding signal,ERG,"1.28 fold enrichment (6-mer frequency, TF over GST control)"
same,binding signal,ELF1,"1.24 fold enrichment (6-mer frequency, TF over GST control)"
same,binding signal,EHF,"1.26 fold enrichment (6-mer frequency, TF over GST control)"
same,binding signal,SPI1,"1.27 fold enrichment (6-mer frequency, TF over GST control)"
same,binding signal,SPIB,"1.27 fold enrichment (6-mer frequency, TF over GST control)"
same,binding signal,ELK3,"1.32 fold enrichment (6-mer frequency, TF over GST control)"
same,binding signal,FEV,"1.25 fold enrichment (6-mer frequency, TF over GST control)"
same,binding signal,ETV5,"1.2 fold enrichment (6-mer frequency, TF over GST control)"
same,binding signal,HSF1,"1.16 fold enrichment (6-mer frequency, TF over GST control)"
same,binding signal,SPIC,"1.28 fold enrichment (6-mer frequency, TF over GST control)"
same,binding signal,ELF4,"1.37 fold enrichment (6-mer frequency, TF over GST control)"
same,binding signal,ELK4,"1.4 fold enrichment (6-mer frequency, TF over GST control)"
same,binding signal,ETV2,"1.35 fold enrichment (6-mer frequency, TF over GST control)"
same,binding signal,ELF3,"1.32 fold enrichment (6-mer frequency, TF over GST control)"
same,binding signal,CRX,"1.16 fold enrichment (6-mer frequency, TF over GST control)"
same,binding signal,ETV1,"1.23 fold enrichment (6-mer frequency, TF over GST control)"
